# Source: PubChem BioAssay (NCATS)
# Inconclusive results are not listed. Calls of active or inactive are those of the source. Unless noted, calls come from the whole dose curve; as a rule, active = well fitted curve in the direction sought with a large enough effect; inconclusive = small, poorly fitted or top-dose-only effect, or another doubt; inactive = no such curve, though single readings can be large; an effect the other way counts as inactive or inconclusive.
# Key:
# [1] = qHTS profiling for inhibitors of Plasmodium falciparum (3D7) proliferation (AID 743322);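 note: infected erythrocytes exposed to compound for 72 h before lysis; 100% = DMSO vehicle wells and 0% = 0.29 µM artemisinin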; conditions: P. falciparum 3D7 proliferation; at 28.7 µM (top of the series)
# Summary of the method: (§1)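 Parasite DNA was quantified by SYBR Green I fluorescence (ex 485, em 535 nm) after overnight lysis in saponin/Triton buffer at room temperature. Cultures at 0.3% parasitemia and 2.5% hematocrit were first exposed to compound for 72 h at 37 C; signals were normalised to artemisinin (0.29 uM) and vehicle wells.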
# [2] = qHTS profiling for inhibitors of Plasmodium falciparum (DD2) proliferation (AID 743323; call rule not given here); conditions: lower = more inhibition; at 28.7 µM (top of the series)
# Summary of the method: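 SYBR Green fluorescence (ex 485, em 535 nm) of lysed cultures gives parasite DNA content; wells normalized to artemisinin (0.29 uM) and DMSO controls. Infected red cells: 0.3% parasitemia, 2.5% hematocrit, 72 h, 37 C.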
# [3] = qHTS profiling for inhibitors of Plasmodium falciparum (HB3) proliferation (AID 743324); conditions: Plasmodium falciparum HB3 blood-stage proliferation; at 28.7 µM (top of the series);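 note: 100% = DMSO vehicle wells and 0% = artemisinin-treated control wells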
# Summary of the method: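 SYBR Green fluorescence (485 ex/535 em) of lysed cultures, incubated overnight at room temperature in the dark, quantifies parasite DNA. Infected erythrocytes at 0.3% parasitemia and 2.5% hematocrit were exposed 72 h; values normalized to DMSO and 0.29 uM artemisinin controls.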
# [4] = qHTS profiling of the MIPE4 collection as inhibitors of Plasmodium falciparum (3D7) proliferation (AID 743344; call rule not given here;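 note: scaled between DMSO vehicle wells and 0.29 µM artemisinin as full inhibition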); conditions: P. falciparum 3D7 in erythrocytes, SYBR Green DNA fluorescence, 72 h; at 28.5 µM (top of the series)
# Summary of the method: as §1
# [5] = qHTS profiling of the MIPE4 collection as inhibitors of Plasmodium falciparum (DD2) proliferation (AID 743345; call rule not given here); conditions: P. falciparum Dd2 in erythrocytes, SYBR Green DNA, 72 h; at 28.5 µM (top of the series)
# Summary of the method: as §1
# [6] = qHTS profiling of the MIPE4 collection as inhibitors of Plasmodium falciparum (DD2) proliferation (Rep 2) (AID 743346; call rule not given here); conditions: P. falciparum Dd2 in erythrocytes, SYBR Green DNA, 72 h; at 28.5 µM (top of the series)
# Summary of the method: as §1
# [7] = qHTS profiling of the MIPE4 collection as inhibitors of Plasmodium falciparum (HB3) proliferation (AID 743347; call rule not given here;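 note: plate controls were DMSO vehicle wells for no effect and artemisinin wells for full effect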); conditions: P. falciparum HB3 in erythrocytes, SYBR Green DNA, 72 h; at 28.5 µM (top of the series)
# Summary of the method: as §1
# [8] = system: Zika virus NS2B-NS3 protease; assay: Primary screen GU AMC qHTS for Zika virus inhibitors (AID 1347154); conditions: Zika NS2B-NS3 unlinked protease, AMC fluorogenic substrate; series mostly up to 54.1 µM;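 note: 0% = no-inhibitor control and -100% = no-enzyme control; nearly all actives have a fitted effect of over 70% in size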
# Summary of the method: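 Unlinked Zika NS2B hydrophilic domain/NS3 protease domain noncovalent complex (25 nM final) in 10 mM Tris-HCl pH 8.0, 0.01% Tween 20, with AMC peptide substrate. Fluorescence (ex 340, em 450 nm) change over 15 min, room temperature; percent inhibition fitted to 4-parameter Hill equation.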
# [9] = target: Glucocorticoid receptor (Homo sapiens) (UniProt P04150); assay: GR-GFP Redistribution (AID 450;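 active = compounds whose dose series gives a full or clear partial fitted curve of increased nuclear translocation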; note: potency is the fitted concentration of half-maximal effect); conditions: U2OS GR-GFP nuclear translocation, laser cytometry, 2 h
# [10] = target: Glucocorticoid receptor (Homo sapiens) (UniProt P04150); assay: GR-EFC Redistribution (AID 451; calls by dose curve; note: potency is the fitted concentration of half-maximal effect); conditions: CHO-K1 GR-EFC translocation, beta-gal luminescence, 2 h
# Summary of the method: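 CHO-K1 cells stably expressing nuclear-localized β-gal enzyme acceptor and GR fused C-terminally to the enzyme donor fragment; ligand-driven nuclear translocation restores β-gal by complementation. Compounds titrated up to 46 uM final, 2 h at 37 °C; luminescence read.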
# [11] = target: Mitogen-activated protein kinase 10 (Mus musculus) (UniProt Q61831); assay: JNK3 AlphaScreen Assay (AID 530; active = well fitted curve in either direction with a large enough effect, not every such curve was filed as active;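 note: kinase came from lysate of stimulated human HepG2 cells; signal reports phosphorylation of biotinylated GST-cJun 1-79 at Ser73 with 10 µM ATP; % is set by controls: 0 for no effect and ±100 for the full control effect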); conditions: JNK3 lysate, c-Jun phosphorylation; series mostly up to 57.1 µM
# Summary of the method: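 Biotinylated GST-cJun(1-79) served as substrate for JNK3 in HepG2 lysates stimulated with IL-1beta and TNF-alpha. ATP was 10 uM final, pH 7.6. Ser73 phosphorylation was quantified by AlphaScreen (680 nm excitation).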
# [12] = target: Cytochrome P450 2C9 (Homo sapiens) (UniProt P11712); assay: qHTS Assay for Inhibitors and Substrates of Cytochrome P450 2C9 (AID 883); conditions: recombinant CYP2C9, luciferin-H luminescence, 60 min; series mostly up to 57.1 µM; note: % is set by controls: 0 for no effect and ±100 for the full control effect; nearly all actives have a fitted effect of over 60% in size
# Summary of the method: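 CYP2C9 deoxyluciferin hydroxylation, 37C, 60 min with NADPH regeneration; 10nM enzyme, 100uM Luciferin-H (KM). Glo detection reagent stopped reaction; luminescence normalized to sulphaphenazole (57uM) full inhibition.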
# [13] = target: Cytochrome P450 3A4 (Homo sapiens) (UniProt P08684); assay: qHTS Assay for Activators of Cytochrome P450 3A4 (AID 885); conditions: recombinant CYP3A4, Luciferin-PPXE luminescence, 60 min; series mostly up to 57.1 µM; note: nearly all actives have a fitted effect of over 65% in size
# Summary of the method: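 CYP3A4 activity: Luciferin-PPXE O-dealkylation, 25uM substrate, 200mM KPO4, RT throughout. Read-out is luciferase luminescence; higher values reflect activation.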
# [14] = target: Cytochrome P450 2D6 (Homo sapiens) (UniProt P10635); assay: qHTS Assay for Inhibitors and Substrates of Cytochrome P450 2D6 (AID 891); conditions: recombinant CYP2D6, luciferin-ME EGE luminescence; series mostly up to 57.1 µM; note: potency is the fitted concentration of half-maximal effect; nearly all actives have a fitted effect of over 60% in size
# Summary of the method: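 Luminescent read-out of luciferin formed by 5 nM human CYP2D6 demethylating 30 uM Luciferin-ME EGE (Km level) over 60 min at room temperature after NADPH regeneration addition. Data normalized to full inhibition by 1.43 uM quinidine.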
# [15] = target: Ubiquitin carboxyl-terminal hydrolase 1 (Homo sapiens) (UniProt O94782); assay: Inhibitors of USP1/UAF1: Pilot qHTS (AID 504865); conditions: purified USP1/UAF1, Ub-rhodamine cleavage fluorescence; series mostly up to 114 µM; note: nearly all actives have a fitted effect of over 35% in size; note: potency is the fitted concentration of half-maximal effect
# Summary of the method: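 1nM USP1/UAF1 + cpd, 15 min RT; start w/ Ub-Rho 150nM final; kinetic FL 480/540 nm, 6 reads q60 s. Buffer 50mM HEPES pH 7.8, 0.5mM EDTA, 1mM TCEP, 0.01% Tween-20, 0.1 mg/ml BSA.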
# [16] = target: DNA dC->dU-editing enzyme APOBEC-3G (Homo sapiens) (UniProt Q9HC16); assay: qHTS for inhibitors of Vif-A3G interactions: Validation (AID 588379); conditions: Vif-A3G protein interaction assay; series mostly up to 46.1 µM; note: 0% is about no effect
# Summary of the method: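 Yellow fluorescence (Ex 488, Em 500-530) of Vif-coexpressing HeLa A3G-eYFP cells, scanned by Acumen cytometer, reports blocked A3G degradation. Cells plated at 700/well overnight at 37 deg C before compound addition, then a further overnight compound incubation at 37 deg C.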
# [17] = target: Cytochrome P450 3A4 (Homo sapiens) (UniProt P08684); assay: qHTS Assay for Inhibitors and Substrates of Cytochrome P450 3A4 (AID 884); conditions: recombinant CYP3A4, Luciferin-PPXE luminescence; series mostly up to 57.1 µM; note: potency is the fitted concentration of half-maximal effect; nearly all actives have a fitted effect of over 50% in size
# Summary of the method: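 Luminescent readout of luciferin produced by CYP3A4 (20 nM) dealkylation of Luciferin-PPXE, 25 uM (its KM). NADPH-driven reaction ran 60 min at RT after 10 min compound preincubation; data scaled to 57 uM ketoconazole as 100% inhibition.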
# Glucocorticoid receptor (Homo sapiens), sequence (P04150 whole entry, looked up, the tested form may be a part): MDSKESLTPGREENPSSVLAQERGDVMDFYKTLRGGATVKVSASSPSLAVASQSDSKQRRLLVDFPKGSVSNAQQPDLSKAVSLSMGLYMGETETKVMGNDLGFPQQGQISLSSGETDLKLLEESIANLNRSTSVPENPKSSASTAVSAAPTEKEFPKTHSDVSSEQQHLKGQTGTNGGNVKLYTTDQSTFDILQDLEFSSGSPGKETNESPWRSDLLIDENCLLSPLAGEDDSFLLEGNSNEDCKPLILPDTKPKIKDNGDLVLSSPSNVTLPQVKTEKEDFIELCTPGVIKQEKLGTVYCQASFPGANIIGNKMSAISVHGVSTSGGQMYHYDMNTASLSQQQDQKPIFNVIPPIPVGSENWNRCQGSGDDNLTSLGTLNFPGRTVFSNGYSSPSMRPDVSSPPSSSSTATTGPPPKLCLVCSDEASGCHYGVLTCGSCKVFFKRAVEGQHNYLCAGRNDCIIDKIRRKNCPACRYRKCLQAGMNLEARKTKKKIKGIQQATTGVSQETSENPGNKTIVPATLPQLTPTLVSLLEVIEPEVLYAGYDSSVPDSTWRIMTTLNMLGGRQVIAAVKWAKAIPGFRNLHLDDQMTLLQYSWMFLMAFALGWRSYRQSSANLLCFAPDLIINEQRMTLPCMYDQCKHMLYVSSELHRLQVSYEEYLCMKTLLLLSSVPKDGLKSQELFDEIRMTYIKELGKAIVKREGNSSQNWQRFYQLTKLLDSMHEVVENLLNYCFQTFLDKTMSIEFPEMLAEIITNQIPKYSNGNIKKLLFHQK
# Cytochrome P450 3A4 (Homo sapiens), sequence (P08684 whole entry, looked up): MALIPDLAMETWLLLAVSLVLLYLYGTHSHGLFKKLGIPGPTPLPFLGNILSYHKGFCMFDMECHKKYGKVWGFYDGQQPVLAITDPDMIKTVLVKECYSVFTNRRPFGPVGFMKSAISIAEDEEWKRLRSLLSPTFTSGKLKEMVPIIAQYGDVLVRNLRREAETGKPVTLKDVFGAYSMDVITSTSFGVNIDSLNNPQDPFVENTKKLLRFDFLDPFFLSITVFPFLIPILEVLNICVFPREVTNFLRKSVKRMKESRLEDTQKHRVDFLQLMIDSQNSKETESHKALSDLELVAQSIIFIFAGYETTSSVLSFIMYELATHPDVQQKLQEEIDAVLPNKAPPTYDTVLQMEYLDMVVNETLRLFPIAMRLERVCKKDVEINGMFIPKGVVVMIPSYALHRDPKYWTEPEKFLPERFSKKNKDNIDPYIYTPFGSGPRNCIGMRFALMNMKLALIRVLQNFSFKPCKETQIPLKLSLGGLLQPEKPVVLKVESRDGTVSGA
# Ubiquitin carboxyl-terminal hydrolase 1 (Homo sapiens), sequence (O94782 whole entry, looked up): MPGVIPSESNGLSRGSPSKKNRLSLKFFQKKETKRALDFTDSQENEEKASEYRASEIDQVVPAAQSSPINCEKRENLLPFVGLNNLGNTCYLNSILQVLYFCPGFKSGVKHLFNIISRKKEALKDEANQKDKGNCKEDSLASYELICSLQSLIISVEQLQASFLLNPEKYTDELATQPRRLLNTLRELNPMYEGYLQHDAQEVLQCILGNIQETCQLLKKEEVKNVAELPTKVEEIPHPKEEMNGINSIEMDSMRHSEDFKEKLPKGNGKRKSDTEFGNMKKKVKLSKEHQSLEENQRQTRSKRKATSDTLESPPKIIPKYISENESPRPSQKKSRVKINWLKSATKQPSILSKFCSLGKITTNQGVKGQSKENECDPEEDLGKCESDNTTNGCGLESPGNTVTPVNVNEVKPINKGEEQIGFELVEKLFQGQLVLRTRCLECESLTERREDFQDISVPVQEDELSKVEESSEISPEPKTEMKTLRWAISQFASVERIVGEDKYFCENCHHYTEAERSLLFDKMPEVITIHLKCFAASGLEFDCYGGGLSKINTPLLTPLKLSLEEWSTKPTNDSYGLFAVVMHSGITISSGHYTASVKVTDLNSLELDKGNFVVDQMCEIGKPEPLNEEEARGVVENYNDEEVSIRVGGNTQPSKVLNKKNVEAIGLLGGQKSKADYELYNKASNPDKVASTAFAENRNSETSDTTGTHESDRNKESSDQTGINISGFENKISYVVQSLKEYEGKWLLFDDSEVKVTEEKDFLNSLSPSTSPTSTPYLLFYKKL
# DNA dC->dU-editing enzyme APOBEC-3G (Homo sapiens), sequence (Q9HC16 whole entry, looked up): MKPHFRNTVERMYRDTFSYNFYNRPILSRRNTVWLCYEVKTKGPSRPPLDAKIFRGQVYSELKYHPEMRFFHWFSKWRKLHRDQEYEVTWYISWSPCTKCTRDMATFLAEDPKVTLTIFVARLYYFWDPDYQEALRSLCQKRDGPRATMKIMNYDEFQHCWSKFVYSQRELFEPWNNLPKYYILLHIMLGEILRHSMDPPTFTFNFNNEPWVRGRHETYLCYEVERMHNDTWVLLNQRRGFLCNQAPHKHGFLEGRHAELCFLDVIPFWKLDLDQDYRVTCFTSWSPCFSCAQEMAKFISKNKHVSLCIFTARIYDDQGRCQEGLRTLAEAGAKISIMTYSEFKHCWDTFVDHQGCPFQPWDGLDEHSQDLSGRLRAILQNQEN
# Cytochrome P450 2C9 (Homo sapiens), sequence (P11712 whole entry, looked up): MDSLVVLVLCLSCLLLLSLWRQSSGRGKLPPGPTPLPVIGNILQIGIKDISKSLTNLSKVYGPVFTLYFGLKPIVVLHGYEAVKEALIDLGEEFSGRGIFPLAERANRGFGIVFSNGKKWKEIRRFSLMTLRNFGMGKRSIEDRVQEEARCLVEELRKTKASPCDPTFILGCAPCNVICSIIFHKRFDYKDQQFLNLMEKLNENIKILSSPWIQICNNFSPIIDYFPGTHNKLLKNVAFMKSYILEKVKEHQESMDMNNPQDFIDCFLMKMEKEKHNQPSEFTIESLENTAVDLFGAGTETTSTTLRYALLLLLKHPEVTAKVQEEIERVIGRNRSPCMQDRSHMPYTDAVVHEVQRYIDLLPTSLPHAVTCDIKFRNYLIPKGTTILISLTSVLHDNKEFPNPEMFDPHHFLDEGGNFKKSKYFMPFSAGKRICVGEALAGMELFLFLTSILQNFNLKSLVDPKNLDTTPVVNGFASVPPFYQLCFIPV
# Cytochrome P450 2D6 (Homo sapiens), sequence (P10635 whole entry, looked up): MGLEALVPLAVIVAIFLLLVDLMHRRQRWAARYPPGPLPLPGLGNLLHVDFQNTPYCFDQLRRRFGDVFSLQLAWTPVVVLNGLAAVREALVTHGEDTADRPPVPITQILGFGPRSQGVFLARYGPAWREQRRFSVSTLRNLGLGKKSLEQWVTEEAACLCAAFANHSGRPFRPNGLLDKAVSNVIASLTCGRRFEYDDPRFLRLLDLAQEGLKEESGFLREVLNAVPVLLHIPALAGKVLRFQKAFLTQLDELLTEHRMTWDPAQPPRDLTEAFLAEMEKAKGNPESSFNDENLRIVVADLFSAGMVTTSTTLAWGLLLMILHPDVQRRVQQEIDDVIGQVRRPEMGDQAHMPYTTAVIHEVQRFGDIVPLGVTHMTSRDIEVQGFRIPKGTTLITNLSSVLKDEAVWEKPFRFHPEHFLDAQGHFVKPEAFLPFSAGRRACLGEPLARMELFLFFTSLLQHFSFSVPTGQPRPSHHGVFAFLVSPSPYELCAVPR
smiles,measurement,setting,value
CC(C)N=C(N)N=C(N)Nc1ccc(Cl)cc1,remaining parasite growth % (stronger effect = lower value),[1],-0.519%
same,"activity, percent of control",[2],0.237%
same,"remaining proliferation (% of control), lower = more inhibition",[3],0.187%
same,"parasite growth, % of DMSO control",[4],5.61%
same,"parasite growth remaining, % of DMSO control (lower = more inhibition)",[5],7.67%
same,"parasite growth, % of control (lower = inhibition)",[6],12.7%
same,"growth, % of control",[7],3.71%
same,Potency,[8],inactive
COc1ccc2cccc(N3CCN(CCNC(=O)c4ccc(F)cc4)CC3)c2c1,Potency,[9],> 46 µM (inactive)
same,Potency,[10],> 46 µM (inactive)
same,Potency,[11],inactive
same,Potency,[8],inactive
CCCCCCCC/C=C\CCCCCCCC(=O)N[C@@H](CO)Cc1ccc(O)cc1,Potency,[9],> 46 µM (inactive)
same,Potency,[10],> 46 µM (inactive)
same,Potency,[12],inactive
same,Potency,[13],inactive
same,Potency,[14],0.126 µM (active)
same,Potency,[15],22.4 µM (active)
same,Potency,[16],inactive
same,Potency,[8],inactive
O=C1c2ccccc2C(Cc2ccncc2)(Cc2ccncc2)c2ccccc21,Potency,[9],> 46 µM (inactive)
same,Potency,[10],> 46 µM (inactive)
same,Potency,[11],inactive
same,Potency,[17],0.501 µM (active)
same,Potency,[13],inactive
same,Potency,[15],inactive
same,Potency,[16],inactive
same,Potency,[8],inactive
